Inconclusive results are not listed. Entries that show only a call come without a potency. Values without a mark were called inactive. Activity calls are given as the source filed them. Calls come from the whole dose curve; as a rule, active = well fitted inhibition curve with a large enough effect; inconclusive = small, poorly fitted or top-dose-only effect; inactive = no such curve, though single readings can be large or run the other way.
Key:
[1] = test system: Zika virus NS2B-NS3 protease (unlinked complex); experiment: Primary screen GU Rhodamine qHTS for Zika virus inhibitors: Unlinked NS2B-NS3 protease assay (AID 1347159); settings: Recombinant ZIKV NS2B-NS3 protease, Rhodamine110 substrate fluorescence; series mostly up to 107 µM; note: nearly all actives have a fitted effect of over 60% in size
Outline: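 Noncovalent NS2B hydrophilic domain–NS3 protease domain complex (25 nM) preincubated 15 min at room temperature with compounds (up to 114 microM) in 10 mM Tris-HCl pH 8.0, 0.01% Tween 20; 1.5 microM Rhodamine110 substrate added, fluorescence change over 15 min fitted to Hill equation.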

[2] = test system: Zika virus NS2B-NS3 protease (linked construct); experiment: Primary screen NINDS Rhodamine qHTS for Zika virus inhibitors (AID 1347160); settings: purified NS2B-NS3 protease, Rhodamine110 substrate fluorescence; series mostly up to 57.1 µM; note: nearly all actives have a fitted effect of over 55% in size
Outline: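 Purified linked NS2B-NS3 protease (NS2B hydrophilic domain joined to NS3 protease by flexible linker), 25 nM in 10 mM Tris-HCl pH 8.0, 0.01% Tween 20. Compounds titrated, 15 min preincubation at room temperature; 1.5 microM Rhodamine110 substrate, FITC fluorescence change over 15 min.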

| SMILES | Potency [1] | Potency [2] | activity change, negative = inhibition [1] | outcome [2] |
| --- | --- | --- | --- | --- |
| CC(=O)OC1C(c2ccccc2)CCC(c2ccccc2)C1OC(C)=O (stereo unspecified) | inactive | inactive |  |  |
| CC(O)CCC1C(CO[C@@H]2O[C@H](CO)[C@@H](O)[C@H](O)[C@H]2O)CC(O)CC1(C)C (stereo partly specified) | inactive | inactive |  |  |
| CC(C)C(NC(=O)c1ccc2ccccc2n1)C(=O)NC(CC(=O)O)C(=O)COc1c(F)cccc1F (stereo unspecified) | inactive | inactive |  |  |
| C=C[C@H]1C(O[C@@H]2O[C@H](CO)[C@@H](O)[C@H](O)[C@H]2O)OC=C2C(=O)N3CCc4c([nH]c5ccccc45)C3CC21 (stereo partly specified) | inactive | inactive |  |  |
| CN(C)c1nc(NC2CCC(NCCc3ccc(Br)cc3OC(F)(F)F)CC2)nc2ccccc12 (stereo unspecified) | inactive | inactive |  |  |
| Cc1ccc(C(=O)N(CCCN)C(c2nc3cc(Cl)ccc3c(=O)n2Cc2ccccc2)C(C)C)cc1 (stereo unspecified) | inactive | inactive |  |  |
| CC1(C)CC[C@]2(C(=O)O[C@@H]3O[C@H](CO[C@@H]4O[C@H](CO)[C@@H](O)[C@H](O)[C@H]4O[C@@H]4O[C@H](CO)[C@@H](O)[C@H](O)[C@H]4O)[C@@H](O)[C@H](O[C@@H]4O[C@H](CO)[C@@H](O)[C@H](O)[C@H]4O)[C@H]3O)CC[C@]3(C)C(=CCC4[C@@]5(C)CC[C@@H](O)[C@@](C)(C(=O)O[C@@H]6O[C@H](CO)[C@@H](O)[C@H](O)[C@H]6O)C5CC[C@]43C)[C@@H]2C1 (stereo partly specified) |  |  | 14.6% [at 19.1 µM] | inactive [at 10.7 µM] |
| CNC(=O)c1ccccc1Nc1nc(Nc2ccc3c(c2OC)CCC[C@@H](N2CCN(CCO)CC2)C3)ncc1Cl | inactive | inactive |  |  |
